The values below come from PubChem BioAssay (NCATS).

“And” between values parts separate entries of the source, which are not always exact repeats. Equal values may be shown once. Results filed as inconclusive are left out. Some compounds were tested as several samples or in several runs, with calls that do not always agree. The source made the active and inactive calls. Calls follow the shape of the dose curve; as a rule, active = well fitted curve in the direction sought with a large enough effect; inconclusive = small, poorly fitted or top-dose-only effect, or another doubt; inactive = no such curve, though single readings can be large or run the other way.
% is scaled to controls: 0 for no effect and ±100 for the full control effect; potency is read from the fitted curve at half-maximal effect.

The nature of the experiment: qHTS Assay for Identifying Gametocytocidal Compounds (AID 743244).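 As to max response: actives lower the fluorescent signal which means gametocytes are killed.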 The note with it: P. falciparum 3D7 stage III-V gametocytes, alamarBlue, 72 h; max response: stronger effect = lower value. An excerpt:
Malaria cases and deaths have dropped 50% in 29 countries since 2000 due to the combined effects of long-lasting insecticidal bednets, indoor residual spraying, and artemisinin-based combination therapies (ACTs). This success has raised hopes for malaria eradication and consequently stimulated interest in developing new reagents that block gametocyte transmission such as novel and safe gametocytocidal drugs. However, previous drug development efforts have focused primarily on the asexual parasites that cause symptoms, but not malaria transmission. Consequently, patients can remain infectious for weeks after the clearance of asexual parasites and clinical symptoms. To be transmitted from person to person via a mosquito, the parasites must switch from asexual to sexual development and produce male and female gametocytes. Malaria gametocytes consist of five stages (I, II, III, IV and V). The late stage gametocytes (III, IV and V) are difficult to be cultured in vitro and the long lifespan of mature gametocytes allows them being transmitted from host to mosquitoes unless they are completely eliminated by gametocytocidal agents. To identify gametocytocidal compounds which are capable of killing late stage P. falciparum gametocytes, a high throughput gametocyte viability assay was employed. This assay uses oxidoreduction indicator, alamarBlue, as a general measure of metabolic activity of gametocytes. Within live cells, the nonfluorescent resazurin is reduced to resorufin, a bright red fluorescence dye. Fluorescence decreases upon treatment of gametocytocidal compounds. P. falciparum gametocyte (3D7 strain) was used in this study.
The 1536-well gametocycidal viability assay was based on the previous method of Tanaka et al. Stage III-V gametocytes were tested against three compound libraries, including 4265 compounds from NCGC pharmaceutical collection, 400 from Malaria Box library, and 550 from an internal collection of kinase inhibitors. Briefly, 2.5 ul/well incomplete medium was dispensed into each well of 1,536-well plates using the Multidrop Combi followed by 23 nl compound transferring using the NX-TR Pintool (WAKO Scientific Solutions, San Diego, CA). Then, 2.5 ul/well of gametocytes was dispensed with a seeding density of 20,000 cells/well using the Multidrop Combi. The assay plates were incubated for 72 h at 37C with 5% CO2. After addition of 5 ul/well of 2X AlamarBlue dye (Life Technologies, cat. no. DAL1100), the plates were incubated for 24 h at 37C with 5% CO2 and then were read in a fluorescence detection mode (Ex = 525 nm, Em = 598 nm) on a ViewLux plate reader (PerkinElmer).
On the technique in general: qHTS replaces the single test concentration by a dilution series.
Turning to `CC(=O)[C@@]1(O)CC[C@H]2[C@@H]3CCC4=CC(=O)CC[C@]4(C)[C@H]3CC[C@@]21C`, the max response is 5.26% (inactive) and 15.8% (inactive).
On to `CC1=NS(=O)(=O)c2cc(Cl)ccc2N1`, for which the max response is 4.85% (inactive).
On the same count and under the same terms, as for `CN(C)CCN(Cc1cccs1)c1ccccn1`, the figure is -13% (inactive) and 5.58% (inactive); as for `Cc1nnc(SCC2=C(C(=O)O)N3C(=O)[C@@H](NC(=O)Cn4cnnn4)[C@H]3SC2)s1`, 5.06% (inactive) and 32.1% (inactive); as for `CCO/C([O-])=N/c1c[n+](N2CCOCC2)no1`, -5.19% (inactive).
Turning to `CN(C)C(=O)Oc1cccc([N+](C)(C)C)c1`, the max response is 5.44% (inactive) and 20.8% (inactive).
In the case of `Nc1c2c(nc3ccccc13)CCCC2O` (stereo not given), the max response is -3.49% (inactive) and -6.56% (inactive).
Still for that read-out and setting: as for `CC(C)NCC(O)c1cc(O)cc(O)c1` (stereo not given), the figure is 4.9% (inactive) and 20.6% (inactive); as for `CC(C(=O)O)c1ccc(CC2CCCC2=O)cc1` (stereo not given), -0.912% (inactive) and 17.1% (inactive).
Same read-out and setting: as for `Cc1nc2sccn2c(=O)c1CCN1CCC(=C(c2ccc(F)cc2)c2ccc(F)cc2)CC1`, the figure is -7.25% (inactive) and 26.8% (inactive); as for `Cc1ccc(=O)n(-c2ccccc2)c1`, 6.86% (inactive) and 22.4% (inactive).
For `CC1=C(C)C(=O)C(CCCCC#CCCCC#CCO)=C(C)C1=O`, the Potency is 14.1 µM (active).
As for `CCN(CC)CC(=O)Nc1c(C)cccc1C`, the max response was 0.639% (inactive) and 6.44% (inactive).
On the same count and under the same terms, as for `CC(=O)Oc1cc(C(C)C)c(OCCN(C)C)cc1C`, the figure is 14.5% (inactive) and 12.4% (inactive); as for `Cc1ccc(Cl)c(Nc2ccccc2C(=O)O)c1Cl`, -8.31% (inactive) and 12.8% (inactive).
As for `OCCN1CCN(CCCN2c3ccccc3C=Cc3ccccc32)CC1`, the max response was -7.06% (inactive) and 7.36% (inactive); the Potency was 11.2 µM (active).
With `Cc1cccc(C)c1NC(=O)C(C)N` (stereo not given), the max response is 6.83% (inactive) and 24.8% (inactive).
The same measure, in the same setting: then `O=C(CCNNC(=O)c1ccncc1)NCc1ccccc1`, with -0.149% (inactive) and 4.87% (inactive).
Still for that read-out and setting: as for `CCN(Cc1ccncc1)C(=O)C(CO)c1ccccc1` (stereo not given), the figure is 10.4% (inactive) and 27% (inactive); as for `CN1CCN(C2=Nc3ccccc3Oc3ccc(Cl)cc32)CC1`, 15.1% (inactive) and -7.99% (inactive).
Turning to `NC1=NCC2c3ccccc3Cc3ccccc3N12` (stereo not given), the max response was -4.93% (inactive) and 13.9% (inactive).
On to `CC(=O)OC(C)C[N+](C)(C)C` (stereo not given), for which the max response was -4.19% (inactive) and 23.1% (inactive).
The same measure, in the same setting: as for `CC(C)(Oc1ccc(CCNC(=O)c2ccc(Cl)cc2)cc1)C(=O)O`, the figure is 5.91% (inactive) and 17.9% (inactive); as for `CCc1cccc(N(C)C(N)=Nc2cccc3ccccc23)c1`, -2.27% (inactive) and 4.9% (inactive).
Regarding `CC(C)COCC(CN(Cc1ccccc1)c1ccccc1)N1CCCC1` (stereo not given), the max response was 9.9% (inactive) and the Potency was 22.4 µM (active).
In the case of `CC(=O)OCC1=C(C(=O)O)N2C(=O)[C@@H](NC(=O)Cc3cccs3)[C@H]2SC1`, the max response was 2.41% (inactive) and 26.5% (inactive).
For `COCC(=O)O[C@]1(CCN(C)CCCc2nc3ccccc3[nH]2)CCc2cc(F)ccc2[C@@H]1C(C)C`, the Potency was 2.64 µM (active) and 1.41 µM (active).
As to `O=C(O)CCCCCCCC(=O)O`, the max response is 9% (inactive) and 10.5% (inactive).
The same measure, in the same setting: as for `Cc1scc2c1N(C(=O)CN1CCN(C)CC1)c1ccccc1NC2=O`, the figure is 11.1% (inactive) and 13% (inactive); as for `CCCN1C[C@H](CSC)C[C@@H]2c3cccc4[nH]cc(c34)C[C@H]21`, 27.1% (inactive); as for `Cc1ccc(/C(=C\CN2CCCC2)c2ccccn2)cc1`, 24.5% (inactive) and 21.6% (inactive).
As to `CC(C)NNC(=O)c1ccncc1`, the max response is -4.04% (inactive) and 10% (inactive).
On to `N[C@@H](COP(=O)(O)O)C(=O)O`, for which the max response is -4.33% (inactive) and 12% (inactive).
On to `NC(=O)c1ncn([C@@H]2O[C@H](CO)[C@@H](O)[C@H]2O)c1O`, for which the max response is 13.6% (inactive).
Regarding `CN(C(=O)CCCOc1ccc2[nH]c(=O)ccc2c1)C1CCCCC1`, the max response was -2.24% (inactive) and 11% (inactive).
In the case of `CCCCNc1ccc(C(=O)OCCN(C)C)cc1`, the max response is -1.47% (inactive) and 12.4% (inactive).
On the same count and under the same terms, as for `CC(C)[N+](C)(CCOC(=O)C1c2ccccc2Oc2ccccc21)C(C)C`, the figure is -5.05% (inactive) and 11.3% (inactive).
Regarding `Cc1ccc(S(=O)(=O)NC(=O)NN2CCCCCC2)cc1`, the max response is -5.27% (inactive) and 9.03% (inactive).
